Laboratory results: PubChem BioAssay AID1159580 (chemical genetic matrix, 2015)
Values joined by “and” are separate entries in the source; they are usually repeats but may differ in a detail not shown here. Identical values can stand only once. The whole screen tested about 5,500 compounds, of which about 2,000 (36%) were called active. Another 18% or so got no clear call; they are omitted. Cut-off read from the data, not from the text of the source: active = normalized growth mostly below about 0.91 (no sharp cut-off); inconclusive = no clear call, values can overlap the other calls; inactive = mostly above about 0.92. This is one part of the list.

Assay: chemical genetic growth profiling, strain panel (AID 1159580);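 note: tested at 20 µM; growth read once vehicle control cultures reached saturation at 30 °C; 1 = growth at the plate median or of vehicle wells; lower values mean less growth of the strain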
Conditions: S. cerevisiae deletion strains, growth OD

Measured: normalized growth

O=C(O)c1cc(=O)c2c(OCC(O)COc3cccc4oc(C(=O)O)cc(=O)c34)cccc2o1
inactive: locus YAL013W, strain DEP1, active compounds read low 1.01 | locus YAL021C, strain ccr4, active compounds read low 0.964 | locus YAL026C, strain drs2, active compounds read low 1.01 | locus YAL030W, strain snc1, active compounds read low 0.996 | locus YBL061C, strain skt5, active compounds read low 0.977 | locus YBR009C, strain hhf1, active compounds read low 0.994 | locus YBR021W, strain FUR4, active compounds read low 1.01 | locus YBR023C, strain chs3, active compounds read low 0.992 | locus YBR171W, strain sec66, active compounds read low 0.96 | locus YBR229C, strain ROT2, active compounds read low 1.01 | locus YBR231C, strain swc5, active compounds read low 0.963 | locus YBR279W, strain paf1, active compounds read low 0.995 | locus YCL011C, strain gbp2, active compounds read low 1 | locus YCL016C, strain dcc1, active compounds read low 1.02 | locus YCL029C, strain bik1, active compounds read low 1.02 | locus YCL061C, strain MRC1, active compounds read low 0.983 | locus YCL069W, strain vba3, active compounds read low 0.977 | locus YCR088W, strain abp1, active compounds read low 0.974 | locus YDL005C, strain med2, active compounds read low 0.974 | locus YDL035C, strain GPR1, active compounds read low 1.01 | locus YDL040C, strain nat1, active compounds read low 0.964 | locus YDL074C, strain BRE1, active compounds read low 1.01 | locus YDL101C, strain DUN1, active compounds read low 1.01 | locus YDL185W, strain tfp1, active compounds read low 1.03 | locus YDL192W, strain arf1, active compounds read low 1.02 | locus YDR001C, strain nth1, active compounds read low 0.971 | locus YDR069C, strain doa4, active compounds read low 0.971 | locus YDR101C, strain arx1, active compounds read low 1.03 | locus YDR137W, strain rgp1, active compounds read low 0.973 | locus YDR159W, strain sac3, active compounds read low 0.926 | locus YDR162C, strain NBP2, active compounds read low 1.01 | locus YDR195W, strain ref2 0.896 | locus YDR297W, strain sur2, active compounds read low 0.987 | locus YDR318W, strain mcm21, active compounds read low 1.02 | locus YDR334W, strain swr1, active compounds read low 0.969 | locus YDR335W, strain msn5, active compounds read low 0.967 | locus YDR388W, active compounds read low 1.02 | locus YDR392W, strain spt3, active compounds read low 1.03 | locus YDR502C, strain sam2, active compounds read low 1 | locus YEL003W, strain gim4, active compounds read low 0.955 | locus YEL037C, strain rad23, active compounds read low 0.955 | locus YEL061C, strain CIN8 (second series), active compounds read low 0.964 | locus YEL061C, strain CIN8, active compounds read low 1.01 | locus YER015W, strain faa2, active compounds read low 0.99 | locus YER016W, strain bim1, active compounds read low 0.996 | locus YER110C, active compounds read low 1.03 | locus YER111C, strain swi4, active compounds read low 0.972 | locus YER155C, strain BEM2 (second series), active compounds read low 0.935 | locus YER155C, strain BEM2, active compounds read low 1.01 | locus YER167W, strain BCK2, active compounds read low 1.01 | locus YFR010W, strain ubp6, active compounds read low 0.969 | locus YGL078C, strain dbp3, active compounds read low 1.01 | locus YGL086W, strain mad1, active compounds read low 1 | locus YGL167C, strain pmr1, active compounds read low 0.96 | locus YGL173C, strain kem1, active compounds read low 0.959 | locus YGL227W, strain vid30, active compounds read low 0.977 | locus YGL240W, strain doc1, active compounds read low 0.959 | locus YGL248W, strain PDE1, active compounds read low 1.01 | locus YGL253W, strain hxk2, active compounds read low 0.983 | locus YGR135W, strain pre9, active compounds read low 1.02 | locus YGR229C, strain SMI1, active compounds read low 1.02 | locus YGR252W, strain gcn5, active compounds read low 1.03 | locus YHR013C, strain ard1, active compounds read low 0.979 | locus YHR027C, strain rpn1, active compounds read low 0.989 | locus YHR030C, strain SLT2, active compounds read low 1.01 and 1 | locus YHR079C, strain IRE1 (second series), active compounds read low 1.03 | locus YHR079C, strain IRE1, active compounds read low 1 | locus YHR094C, strain hxt1, active compounds read low 1.02 | locus YHR129C, strain ARP1, active compounds read low 1.01 | locus YHR142W, strain chs7, active compounds read low 0.966 | locus YHR200W, strain rpn10, active compounds read low 1.02 | locus YIL066C, strain RNR3, active compounds read low 1.01 | locus YIL073C, strain SPO22, active compounds read low 1.06 | locus YIL125W, strain kgd1, active compounds read low 1.02 | locus YIR030C, strain dcg1, active compounds read low 1.03 | locus YJL092W, strain hpr5, active compounds read low 0.978 | locus YJL095W, strain BCK1 (second series), active compounds read low 0.974 | locus YJL095W, strain BCK1, active compounds read low 1.02 and 0.989 | locus YJL115W, strain asf1, active compounds read low 0.967 | locus YJL129C, strain trk1, active compounds read low 0.931 | locus YJL134W, strain LCB3, active compounds read low 1.01 | locus YJL154C, strain vps35, active compounds read low 0.962 | locus YJL164C, strain tpk1, active compounds read low 1 | locus YJL166W, strain qcr8, active compounds read low 0.953 | locus YJL168C, strain set2, active compounds read low 1.02 | locus YJL187C, strain SWE1 (second series), active compounds read low 1.02 | locus YJR043C, strain POL32, active compounds read low 0.998 | locus YJR066W, strain TOR1, active compounds read low 0.992 | locus YJR075W, strain HOC1, active compounds read low 1.01
